This is an account of results in PubChem BioAssay.

The source made the active and inactive calls.

For test [1], the target named is Albumin (Bos taurus) (UniProt P02769). Briefly: compounds binding labelled BSA control protein – biochemical, small-molecule microarray, Alexa647 label, 635/667 nm fluorescence, artefact control for SMM control protein annotation, profiling panel (AID 1118).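 Note: score merges 667 nm emission intensity and signal-to-noise per printed compound spot.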 The conditions noted are these: BSA-A647 binding, fluorescence 635 nm, higher = more signal.
Chain of Albumin (Bos taurus) (P02769 whole entry, looked up): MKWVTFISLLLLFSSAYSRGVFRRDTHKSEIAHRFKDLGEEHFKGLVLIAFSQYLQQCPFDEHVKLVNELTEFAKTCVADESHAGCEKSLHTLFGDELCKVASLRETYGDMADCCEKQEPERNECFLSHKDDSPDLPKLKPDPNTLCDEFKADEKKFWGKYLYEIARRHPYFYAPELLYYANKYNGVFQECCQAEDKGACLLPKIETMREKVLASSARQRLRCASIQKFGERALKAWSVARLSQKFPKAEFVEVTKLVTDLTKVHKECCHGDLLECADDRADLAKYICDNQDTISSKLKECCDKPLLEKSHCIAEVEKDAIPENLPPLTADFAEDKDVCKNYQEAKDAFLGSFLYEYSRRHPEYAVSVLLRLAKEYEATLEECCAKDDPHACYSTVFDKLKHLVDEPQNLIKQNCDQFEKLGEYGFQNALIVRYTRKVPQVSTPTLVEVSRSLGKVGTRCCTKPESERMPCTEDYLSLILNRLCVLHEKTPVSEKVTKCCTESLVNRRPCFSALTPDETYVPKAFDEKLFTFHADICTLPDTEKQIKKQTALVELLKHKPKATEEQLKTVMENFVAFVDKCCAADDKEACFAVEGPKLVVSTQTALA
Test [2] can be described thus: probe aXIP binding to arrayed compounds – biochemical, NeuroSMM set, 635/667 nm fluorescence, primary screen (AID 1119).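 Note: probe is the protein aXip251-270 applied at 1 µg/mL to compound-printed slides; binding of probe to printed compounds measured as 667 nm fluorescence plus signal to noise.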 The conditions noted are these: small-molecule microarray, higher = more signal, called active from +8 up or from −8 down.
The nature of test [3]: probe aNOTCH3 binding on compound microarray – biochemical, small-molecule microarray, 635/667 nm fluorescence, primary screen (AID 1120).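 Note: probe is a biotin-tagged antibody raised against NOTCH3 rather than NOTCH3 protein; score merges spot fluorescence near 667 nm with spot signal to noise.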 The following applies: higher = more signal.
The nature of test [4]: probe aNOTCH2 binding on compound microarray – biochemical, small-molecule microarray, 635/667 nm fluorescence, primary screen (AID 1121).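 Note: score merges feature fluorescence read at 667 nm with its signal to noise.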 The following applies: higher = more signal.
For test [5], the target named is Carbonic anhydrase 2 (Homo sapiens) (UniProt P00918). Briefly: compounds binding carbonic anhydrase 2 – biochemical, small-molecule microarray, Alexa647-labelled CAII, profiling panel (AID 1122). The conditions noted are these: CAII-A647 binding fluorescence, higher = more signal.
The nature of test [6]: COS7 lysate on small-molecule microarray, probe aHis, 635 nm (AID 1123).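 Note: z-score combines 667nm fluorescence intensity with signal-to-noise per printed compound spot.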 The following applies: COS7 cell lysate, fluorescence, higher = more signal.
The nature of test [7]: probe aLAP1 signal on lysate-treated microarray – cell lysate, small-molecule microarray, COS7 lysate, primary screen (AID 1124).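 Note: lysate comes from COS7 cells expressing LAP1 and is applied at 0.3 µg/mL; score merges spot fluorescence near 667 nm with signal-to-noise over triplicate slides.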 The following applies: probe aLAP1, fluorescence, higher = more signal.
Test [8] relates to Sam68 (KHDRBS1). Nature of the test: compounds binding KHDRBS1 protein – biochemical, small-molecule microarray, 635 nm fluorescence, primary screen (AID 1125).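 Note: score merges 667 nm channel intensity with signal to noise over triplicate slides.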 The following applies: higher = more signal.
Test [9] relates to Chordin-like protein 2 (CHRDL2). Briefly: compounds binding chordin-like 2 – biochemical, small-molecule microarray, 635 nm fluorescence, primary screen (AID 1126).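 Note: printed compound slides probed with Chrdl2 protein at 4 µg/mL for 1 h at 4 C; score merges 667 nm emission intensity with signal to noise over three replicate slides.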 The following applies: fluorescence 635 nm, higher = more signal.
Test [10] addresses Concanavalin-A (Canavalia ensiformis) (UniProt P02866). Briefly: compounds binding concanavalin A lectin – biochemical, small-molecule microarray, Alexa647 label, 635 nm, artefact control for SMM control protein annotation, primary screen (AID 1127).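 Note: z combines 667 nm emission intensity with signal-to-noise across three replicate slides.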 The conditions noted are these: ConA-A647 binding fluorescence, higher = more signal.
Test [11] in a line: compounds binding Alexa647 anti-His antibody – biochemical, small-molecule microarray, 635 nm fluorescence, artefact control for SMM control protein annotation, primary screen (AID 1128).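 Note: score merges feature fluorescence with signal-to-noise for each printed compound spot.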 The conditions noted are these: higher = more signal.
The subject of test [12] is Human papillomavirus type 1a E7 protein (residues 1-88). Briefly: HPV1a E7 small-molecule binders, primary screen, biochemical, small-molecule microarray, residues 1-88, 635 nm (AID 1129). The following applies: small-molecule microarray binding, fluorescence 635 nm; higher = more signal.
Test [13] deals with Focal adhesion kinase 1 (Homo sapiens) (UniProt Q05397). Nature of the test: PTK2 protein binding on printed compound slides – biochemical, small-molecule microarray, 635/667 nm fluorescence, BSA, DTT, primary screen (AID 1130).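 Note: composite of spot emission at 667 nm and signal to noise over triplicate slides.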 The conditions noted are these: 635 nm fluorescence, higher = more signal.
Chain of Focal adhesion kinase 1 (Homo sapiens) (Q05397 whole entry, looked up): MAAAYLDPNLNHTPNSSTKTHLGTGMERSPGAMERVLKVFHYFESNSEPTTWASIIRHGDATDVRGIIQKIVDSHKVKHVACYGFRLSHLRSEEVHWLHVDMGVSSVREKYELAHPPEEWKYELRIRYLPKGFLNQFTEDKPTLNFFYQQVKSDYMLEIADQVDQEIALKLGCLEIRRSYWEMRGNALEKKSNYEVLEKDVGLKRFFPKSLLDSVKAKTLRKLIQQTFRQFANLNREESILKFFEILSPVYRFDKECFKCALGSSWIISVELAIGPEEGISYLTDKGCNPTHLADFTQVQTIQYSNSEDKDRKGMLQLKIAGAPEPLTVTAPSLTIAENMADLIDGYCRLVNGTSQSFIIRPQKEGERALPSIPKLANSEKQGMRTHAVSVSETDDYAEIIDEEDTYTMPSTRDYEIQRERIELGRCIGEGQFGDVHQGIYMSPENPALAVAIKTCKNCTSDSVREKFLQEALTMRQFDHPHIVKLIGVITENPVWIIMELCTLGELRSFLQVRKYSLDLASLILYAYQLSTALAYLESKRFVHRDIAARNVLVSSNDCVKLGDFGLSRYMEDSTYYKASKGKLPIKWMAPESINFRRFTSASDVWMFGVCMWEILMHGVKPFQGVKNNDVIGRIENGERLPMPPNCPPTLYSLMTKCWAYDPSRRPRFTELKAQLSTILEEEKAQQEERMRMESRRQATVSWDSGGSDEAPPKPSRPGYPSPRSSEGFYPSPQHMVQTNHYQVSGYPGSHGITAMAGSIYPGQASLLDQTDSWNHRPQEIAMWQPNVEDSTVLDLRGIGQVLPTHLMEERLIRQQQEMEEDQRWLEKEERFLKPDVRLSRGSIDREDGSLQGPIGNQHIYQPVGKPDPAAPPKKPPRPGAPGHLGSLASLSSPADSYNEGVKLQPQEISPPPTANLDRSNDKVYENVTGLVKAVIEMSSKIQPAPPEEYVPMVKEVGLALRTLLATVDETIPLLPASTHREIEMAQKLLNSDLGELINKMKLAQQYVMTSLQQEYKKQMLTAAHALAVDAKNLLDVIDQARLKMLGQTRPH
Test [14] relates to Fibrinogen (Alexa647-labelled). Briefly: Alexa647-fibrinogen binding to printed small molecules – biochemical, small-molecule microarray, 635/667 nm fluorescence, artefact control for SMM control-protein annotation, profiling panel (AID 1131).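 Note: z-score merges 667 nm fluorescence with per-spot signal-to-noise over triplicate slides.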 The conditions noted are these: fibrinogen-A647 binding fluorescence, higher = more signal.
For test [15], the target named is Follistatin (Homo sapiens) (UniProt P19883). Briefly: FST protein binding to printed compounds – biochemical, small-molecule microarray, 635/667 nm fluorescence, primary screen (AID 1132). The conditions noted are these: 635 nm fluorescence, higher = more signal.
Chain of Follistatin (Homo sapiens) (P19883 whole entry, looked up): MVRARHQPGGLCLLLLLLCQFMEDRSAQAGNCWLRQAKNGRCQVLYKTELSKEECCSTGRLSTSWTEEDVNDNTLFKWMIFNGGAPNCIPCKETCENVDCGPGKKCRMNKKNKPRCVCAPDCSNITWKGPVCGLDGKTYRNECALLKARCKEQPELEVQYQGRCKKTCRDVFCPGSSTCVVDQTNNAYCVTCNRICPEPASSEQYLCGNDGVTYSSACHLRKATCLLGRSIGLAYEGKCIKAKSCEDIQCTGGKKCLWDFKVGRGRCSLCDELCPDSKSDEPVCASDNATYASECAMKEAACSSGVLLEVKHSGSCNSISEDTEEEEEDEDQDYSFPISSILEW
Test [16] has as its target Fibroblast growth factor 2 (Homo sapiens) (UniProt P09038). Nature of the test: basic fibroblast growth factor binding to printed compounds – biochemical, small-molecule microarray, 635/667 nm fluorescence, primary screen (AID 1133). The conditions noted are these: FGF2, fluorescence 635/667, higher = more signal.
Test [17] in a line: JC-1 mitochondrial potential readout, lung cancer cells – cell-based, A549, JC-1 fluorescence, basal, 24 h, 100 nL, profiling panel (AID 1138).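 Note: A549 lung adenocarcinoma cells under basal conditions with no added stimulus; test concentration not given here.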 The following applies: higher = more signal.
Test [18] deals with Lefty1. Nature of the test: Lefty1 protein binding to printed compounds – biochemical, small-molecule microarray, 635/667 nm fluorescence, primary screen (AID 1139). The conditions noted are these: fluorescence 635/667, higher = more signal.
Test [19] concerns wheat germ agglutinin (Triticum aestivum), Alexa647-labelled. Briefly: Alexa647-WGA lectin binding to printed small molecules – biochemical, small-molecule microarray, 635/667 nm fluorescence, artefact control for SMM control-protein annotation, profiling panel (AID 1140).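 Note: score merges 667 nm feature emission with signal to noise over triplicate slides.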 The conditions noted are these: WGA-A647 binding, 635 nm fluorescence, higher = more signal.
Test [20] deals with Luciferin 4-monooxygenase (Photinus pyralis) (UniProt P08659). Nature of the test: inhibition of purified Photinus pyralis luciferase – biochemical, luminescence, purified enzyme, 2006 set, primary screen (AID 1141).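 Note: cell-free assay with purified firefly luciferase at 100 ng per well in PBS; test concentration not given here.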 The conditions noted are these: purified firefly luciferase, SteadyGlo luminescence, 30 min; higher = more signal, called active from +8 up or from −8 down.
Chain of Luciferin 4-monooxygenase (Photinus pyralis) (P08659 whole entry, looked up): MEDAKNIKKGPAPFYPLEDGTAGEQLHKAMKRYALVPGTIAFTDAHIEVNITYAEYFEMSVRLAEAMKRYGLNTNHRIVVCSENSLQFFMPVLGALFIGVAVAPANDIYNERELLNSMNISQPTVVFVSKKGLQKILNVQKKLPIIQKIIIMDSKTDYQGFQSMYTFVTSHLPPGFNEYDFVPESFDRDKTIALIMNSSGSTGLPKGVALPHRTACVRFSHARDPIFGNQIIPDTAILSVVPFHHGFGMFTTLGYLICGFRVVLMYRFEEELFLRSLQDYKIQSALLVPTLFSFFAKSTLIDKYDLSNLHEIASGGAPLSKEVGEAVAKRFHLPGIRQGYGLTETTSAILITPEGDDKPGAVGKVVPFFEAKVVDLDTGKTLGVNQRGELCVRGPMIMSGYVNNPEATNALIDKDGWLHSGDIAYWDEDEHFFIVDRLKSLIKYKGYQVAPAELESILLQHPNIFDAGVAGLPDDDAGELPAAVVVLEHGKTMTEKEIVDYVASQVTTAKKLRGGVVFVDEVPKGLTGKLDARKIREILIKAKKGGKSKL

Chain of Concanavalin-A (Canavalia ensiformis) (P02866 whole entry, looked up): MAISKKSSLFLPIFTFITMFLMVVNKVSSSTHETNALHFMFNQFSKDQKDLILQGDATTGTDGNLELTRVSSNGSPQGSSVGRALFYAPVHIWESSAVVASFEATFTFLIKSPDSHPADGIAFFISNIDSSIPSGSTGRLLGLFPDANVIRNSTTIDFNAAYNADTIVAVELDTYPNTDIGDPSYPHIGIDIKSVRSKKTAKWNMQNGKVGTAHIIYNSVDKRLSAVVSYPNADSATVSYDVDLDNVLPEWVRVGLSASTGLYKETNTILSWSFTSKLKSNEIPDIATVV
Chain of Fibroblast growth factor 2 (Homo sapiens) (P09038 whole entry, looked up): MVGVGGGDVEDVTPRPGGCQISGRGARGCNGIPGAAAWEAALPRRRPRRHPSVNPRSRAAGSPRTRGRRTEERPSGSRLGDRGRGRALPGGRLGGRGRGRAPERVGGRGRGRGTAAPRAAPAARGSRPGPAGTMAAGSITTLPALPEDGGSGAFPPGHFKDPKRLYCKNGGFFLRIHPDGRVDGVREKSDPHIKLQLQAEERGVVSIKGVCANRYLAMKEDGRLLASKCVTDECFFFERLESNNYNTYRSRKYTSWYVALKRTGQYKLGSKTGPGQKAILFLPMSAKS

Take `CC(C)C(=C=CC[C@H](O)c1ccc(OCCO)cc1)C[C@H](O)COCc1ccccc1`: the composite z-score in test [1] is 0.394; in test [3], 0.0522; in test [4] it was -0.179; in test [5], 0.508; in test [6], 1.43; in [7], 1.04. Also, the composite z-score in test [8] is 1.3; in test [9], 0.433; in test [10], 0.673; in test [11], 1.73; in test [12], 1.18; in test [13], -0.0245. Moreover, the composite z-score in [14] came out at 0.749; in test [15] it was 1.31; in test [16], 1.03; in test [18], 0.795; in test [19], 0.325. Besides, the composite Z-score in test [2] is 0.813 (inactive). In addition, the z-score was 2.47 in test [17] and -2.55 (inactive) in [20].

With `Cc1ccc(N2C(=O)c3ccccc3[C@](C)(C(=O)NCC(F)(F)F)[C@@H]2c2ccc(CO)cc2)nc1`, the composite z-score in [1] is -1.6; in test [3], -0.403; in [4], -0.177; in test [5] it was 0.869; in test [6] it was -0.552; in test [7] it was 0.0759. Also, the composite z-score is -1.78 in test [8]; -1.8 in test [9]; -1.26 in [10]; -1.32 in [11]; -1.22 in test [12]; -0.637 in test [13]. For the same compound, the composite z-score is -1.94 in [14]; -1.6 in test [15]; -0.986 in test [16]; -2.1 in test [18]; -0.188 in [19]. The composite Z-score in test [2] was -0.326 (inactive). The results for the z-score in test [17] and in test [20] were -0.2 and -0.679 (inactive), respectively.

Consider `COCCOC(=O)N1C(=O)[C@@]2(c3cc(C#CCNC(N)=O)ccc31)[C@H](C(=O)NC[C@H](O)c1ccccc1)[C@H]1C(=O)O[C@H](c3ccccc3)[C@H](c3ccccc3)N1[C@@H]2c1ccc(O)cc1`, for which the composite z-score in test [1] was 0.348; in [3] it was -0.0044; in [4], -0.104; in [5], 0.0718; in [6], 1.14; in test [7], 1.01. The composite z-score in test [8] is 0.928; in test [9] it was -0.474; in test [10] it was 1.02; in test [11] it was 0.95; in test [12], 0.502; in [13], 0.492. Also, the composite z-score in test [14] stood at 0.651; in test [15], 1.35; in test [16], 0.674; in test [18] it was 0.16; in [19] it was 0.436. Also, the composite Z-score in [2] is 0.239 (inactive). Besides, the values for the z-score in [17] and in test [20] were -0.175 and -1.48 (inactive), respectively.

In the case of `CC(=O)NCCCC[C@@H]1NC(=O)[C@@H]2C[C@H](C(=O)O)[C@H](c3cccc(OCCO)c3)N2C1=O`, the composite z-score was -1.33 in [1]; -0.126 in test [3]; -0.146 in test [4]; 0.276 in [5]; 0.348 in test [6]; 0.0927 in test [7]. In addition, the composite z-score in test [8] came out at 1.34; in test [9], 1.31; in test [10], 1.15; in [11], 2; in test [12], 1.07; in test [13] it was 0.341. The composite z-score in test [14] stood at 0.041; in test [15], 1.35; in test [16], 1.73; in [18], 1.42; in test [19], 0.795. Also, the composite Z-score in test [2] was 0.274 (inactive). Besides, the z-score is 1.2 in test [17] and -1.16 (inactive) in test [20].

Take `CCN(CC)c1ccc(N2CC=CC34O[C@@H]5C=CCOC(=O)[C@@H]5[C@H]3C(=O)N(C(C)CO)[C@@H]4C2=O)cc1` (stereo not given in full): the composite z-score in test [1] was -1.28; in test [3] it was -0.213; in test [4], -0.126; in [5], 0.0808; in test [6], -0.67; in test [7], 0.0745. Also, the composite z-score in test [8] was -1.69; in test [9], -1.35; in [10], -1.51; in [11], -1.34; in test [12], -1.28; in test [13], -1.02. Further, the composite z-score was -2.61 in test [14]; -1.04 in test [15]; -1.13 in [16]; -1.65 in [18]; -1.07 in test [19]. Moreover, the composite Z-score in test [2] is -0.237 (inactive). Moreover, the z-score was 1.39 in test [17] and -0.822 (inactive) in test [20].
